Test [1] can be described thus: small molecules captured by biotinylated probe aFSTL3 – biochemical, small-molecule microarray, fluorescence 635/667, stem cell growth factor project, primary screen (AID 1064).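 Also: measures binding of the biotinylated anti-FSTL3 antibody to printed compounds.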 The following applies: higher = more signal.
Test [2] in a line: binders from COS7 lysate, DM2A8 probe, primary screen, torsin A project, cell lysate, small-molecule microarray, fluorescence 635/667 (AID 1065). The conditions noted are these: higher = more signal, COS7 lysate expressing mutant human TOR1A.
The nature of test [3]: small molecules captured by biotinylated probe aFGF2 – biochemical, small-molecule microarray, fluorescence 635/667, stem cell growth factor project, primary screen (AID 1067).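 Also: measures binding of biotinylated aFGF2 protein to printed compounds on slides; z-score merges feature fluorescence and signal-to-noise across triplicate slides.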 The following applies: higher = more signal.
Test [4] in a line: small molecules captured by biotinylated probe aFGF10 – biochemical, small-molecule microarray, fluorescence 635/667, stem cell growth factor project, primary screen (AID 1071).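 Also: score merges 667 nm spot intensity and signal to noise from triplicate slides.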 The conditions noted are these: higher = more signal.
In test [5] the target is Neurogenic locus notch homolog protein 2 (Homo sapiens) (UniProt Q04721). Nature of the test: small molecules binding Notch2 protein – biochemical, small-molecule microarray, 635 nm fluorescence, stem cell growth factors, primary screen (AID 1073). The conditions noted are these: higher = more signal.
Test [6] addresses Pro-neuregulin-1, membrane-bound isoform (Homo sapiens) (UniProt Q02297). Nature of the test: small molecules binding neuregulin-1 protein – biochemical, small-molecule microarray, fluorescence 635/667, psychiatric disease protein project, primary screen (AID 1075).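 Also: score combines 667 nm spot fluorescence with signal to noise.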 The following applies: NRG1 binding, 635 nm fluorescence, higher = more signal.
In test [7] the test system is Neuregulin-1 EGF-like domain. The test is described as follows: small molecules binding NRG1 EGF domain – biochemical, small-molecule microarray, 635 nm fluorescence, primary screen (AID 1081).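 Also: binding of the protein to compounds printed on small-molecule microarray slides.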 The following applies: higher = more signal.
A short description of test [8]: FRG1 expression reporter modulators in myotubes – cell-based, C2C12 myotubes, firefly/Renilla luciferase, luminescence, FRG1 inhibition for FSHD, primary screen (AID 1084). The conditions noted are these: FRG1 promoter luciferase, higher = more signal, called active from +8 up or from −8 down.
Test [9] is described as follows: small molecules captured by biotinylated probe aFST – biochemical, small-molecule microarray, fluorescence 635/667, stem cell growth factor project, primary screen (AID 1086).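 Also: score merges 667 nm fluorescence with signal-to-noise of each printed compound spot.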 The following applies: higher = more signal.
Test [10] in a line: binders of probe aHhip on microarray, primary screen, stem cell growth factor project, biochemical, small-molecule microarray, fluorescence 635/667 (AID 1087).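 Also: score merges spot fluorescence at 667nm with spot signal to noise ratio.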 The following applies: higher = more signal.
For test [11], the system named is PRMT1 (protein arginine N-methyltransferase 1). The test is described as follows: small molecules binding arginine methyltransferase PRMT1 – biochemical, small-molecule microarray, 635 nm fluorescence, primary screen (AID 1088).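 Also: binding of Prmt1 protein to compounds spotted on small-molecule microarray slides.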 The conditions noted are these: higher = more signal.
Test [12] in a line: growth effects on S. cerevisiae YJM789 – YJM789 clinical isolate, OD600, 24 h, basal, primary screen (AID 1089).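 Also: growth of clinical yeast isolate S. cerevisiae YJM 789 seeded 1000 cells per well; test concentration not given here.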 The conditions noted are these: higher = more signal, called active from +8 up or from −8 down.
Test [13] is described as follows: S. pombe growth modifiers, basal conditions – strain 972, OD600, 24 h, no modulator, primary screen (AID 1090).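 Also: basal condition with compound alone and no growth modifier present; test concentration not given here.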 The conditions noted are these: S. pombe 972 growth, higher = more signal, called active from +8 up or from −8 down.
Test [14] can be described thus: budding yeast growth modifiers under rapamycin – strain BY4716, OD600, 96 h, primary screen (AID 1091). Also: test concentration not given here. The following applies: S. cerevisiae BY4716 + rapamycin, higher = more signal, called active from +8 up or from −8 down.
Test [15] addresses Torsin-1A-interacting protein 2 (Homo sapiens) (UniProt Q8NFQ8). The test is described as follows: small molecules binding lysate-expressed LULL1 – cell lysate, human LULL1 lysate, 635/667 nm fluorescence, primary screen (AID 1092).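 Also: probe is lysate of COS7 cells overexpressing human LULL1; score merges per-feature 667 nm fluorescence with signal-to-noise.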 The following applies: small-molecule microarray, hLULL1 lysate binding, 635 nm fluorescence; higher = more signal.
Test [16] is described as follows: optical density change of DRC41 E. coli – strain DRC41, OD650, 24 h, E. coli filamentation project, primary screen (AID 1093).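 Also: MC1000 strain lacking acrAB efflux and sulA so SOS filamentation is blocked; test concentration not given here.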 The conditions noted are these: E. coli DRC41 growth, higher = more signal, called active from +8 up or from −8 down.
The nature of test [17]: probe aLefty2 binding to arrayed compounds – biochemical, biotinylated probe, 635/667 nm fluorescence, primary screen (AID 1094).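 Also: score merges spot fluorescence near 667 nm with spot signal-to-noise ratio.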 The following applies: small-molecule microarray, higher = more signal.
The test system of test [18] is Noggin (protein binding on small-molecule microarray). The test is described as follows: small molecules binding Noggin protein – biochemical, 635/667 nm fluorescence, primary screen (AID 1095).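 Also: score merges 667 nm feature fluorescence with signal to noise over triplicate slides.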 The conditions noted are these: 635 nm fluorescence, higher = more signal.
The target of test [19] is Neurogenic locus notch homolog protein 3 (Homo sapiens) (UniProt Q9UM47). The test is described as follows: small molecules binding NOTCH3 protein – biochemical, 635/667 nm fluorescence, primary screen (AID 1096). The following applies: small-molecule microarray, 635 nm fluorescence, higher = more signal.
A short description of test [20]: probe aEGFR binding to arrayed compounds – biochemical, biotinylated probe, 635/667 nm fluorescence, primary screen (AID 1097).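 Also: probe is a biotinylated anti-EGFR antibody binding compounds printed on slides; score combines fluorescence near 667 nm and signal to noise of each spot.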 The following applies: small-molecule microarray, higher = more signal.

The values below come from PubChem BioAssay.

Molecules are shown by their SMILES. The source made the active and inactive calls.

Neurogenic locus notch homolog protein 2 (Homo sapiens), sequence (Q04721 whole entry, looked up, canonical isoform): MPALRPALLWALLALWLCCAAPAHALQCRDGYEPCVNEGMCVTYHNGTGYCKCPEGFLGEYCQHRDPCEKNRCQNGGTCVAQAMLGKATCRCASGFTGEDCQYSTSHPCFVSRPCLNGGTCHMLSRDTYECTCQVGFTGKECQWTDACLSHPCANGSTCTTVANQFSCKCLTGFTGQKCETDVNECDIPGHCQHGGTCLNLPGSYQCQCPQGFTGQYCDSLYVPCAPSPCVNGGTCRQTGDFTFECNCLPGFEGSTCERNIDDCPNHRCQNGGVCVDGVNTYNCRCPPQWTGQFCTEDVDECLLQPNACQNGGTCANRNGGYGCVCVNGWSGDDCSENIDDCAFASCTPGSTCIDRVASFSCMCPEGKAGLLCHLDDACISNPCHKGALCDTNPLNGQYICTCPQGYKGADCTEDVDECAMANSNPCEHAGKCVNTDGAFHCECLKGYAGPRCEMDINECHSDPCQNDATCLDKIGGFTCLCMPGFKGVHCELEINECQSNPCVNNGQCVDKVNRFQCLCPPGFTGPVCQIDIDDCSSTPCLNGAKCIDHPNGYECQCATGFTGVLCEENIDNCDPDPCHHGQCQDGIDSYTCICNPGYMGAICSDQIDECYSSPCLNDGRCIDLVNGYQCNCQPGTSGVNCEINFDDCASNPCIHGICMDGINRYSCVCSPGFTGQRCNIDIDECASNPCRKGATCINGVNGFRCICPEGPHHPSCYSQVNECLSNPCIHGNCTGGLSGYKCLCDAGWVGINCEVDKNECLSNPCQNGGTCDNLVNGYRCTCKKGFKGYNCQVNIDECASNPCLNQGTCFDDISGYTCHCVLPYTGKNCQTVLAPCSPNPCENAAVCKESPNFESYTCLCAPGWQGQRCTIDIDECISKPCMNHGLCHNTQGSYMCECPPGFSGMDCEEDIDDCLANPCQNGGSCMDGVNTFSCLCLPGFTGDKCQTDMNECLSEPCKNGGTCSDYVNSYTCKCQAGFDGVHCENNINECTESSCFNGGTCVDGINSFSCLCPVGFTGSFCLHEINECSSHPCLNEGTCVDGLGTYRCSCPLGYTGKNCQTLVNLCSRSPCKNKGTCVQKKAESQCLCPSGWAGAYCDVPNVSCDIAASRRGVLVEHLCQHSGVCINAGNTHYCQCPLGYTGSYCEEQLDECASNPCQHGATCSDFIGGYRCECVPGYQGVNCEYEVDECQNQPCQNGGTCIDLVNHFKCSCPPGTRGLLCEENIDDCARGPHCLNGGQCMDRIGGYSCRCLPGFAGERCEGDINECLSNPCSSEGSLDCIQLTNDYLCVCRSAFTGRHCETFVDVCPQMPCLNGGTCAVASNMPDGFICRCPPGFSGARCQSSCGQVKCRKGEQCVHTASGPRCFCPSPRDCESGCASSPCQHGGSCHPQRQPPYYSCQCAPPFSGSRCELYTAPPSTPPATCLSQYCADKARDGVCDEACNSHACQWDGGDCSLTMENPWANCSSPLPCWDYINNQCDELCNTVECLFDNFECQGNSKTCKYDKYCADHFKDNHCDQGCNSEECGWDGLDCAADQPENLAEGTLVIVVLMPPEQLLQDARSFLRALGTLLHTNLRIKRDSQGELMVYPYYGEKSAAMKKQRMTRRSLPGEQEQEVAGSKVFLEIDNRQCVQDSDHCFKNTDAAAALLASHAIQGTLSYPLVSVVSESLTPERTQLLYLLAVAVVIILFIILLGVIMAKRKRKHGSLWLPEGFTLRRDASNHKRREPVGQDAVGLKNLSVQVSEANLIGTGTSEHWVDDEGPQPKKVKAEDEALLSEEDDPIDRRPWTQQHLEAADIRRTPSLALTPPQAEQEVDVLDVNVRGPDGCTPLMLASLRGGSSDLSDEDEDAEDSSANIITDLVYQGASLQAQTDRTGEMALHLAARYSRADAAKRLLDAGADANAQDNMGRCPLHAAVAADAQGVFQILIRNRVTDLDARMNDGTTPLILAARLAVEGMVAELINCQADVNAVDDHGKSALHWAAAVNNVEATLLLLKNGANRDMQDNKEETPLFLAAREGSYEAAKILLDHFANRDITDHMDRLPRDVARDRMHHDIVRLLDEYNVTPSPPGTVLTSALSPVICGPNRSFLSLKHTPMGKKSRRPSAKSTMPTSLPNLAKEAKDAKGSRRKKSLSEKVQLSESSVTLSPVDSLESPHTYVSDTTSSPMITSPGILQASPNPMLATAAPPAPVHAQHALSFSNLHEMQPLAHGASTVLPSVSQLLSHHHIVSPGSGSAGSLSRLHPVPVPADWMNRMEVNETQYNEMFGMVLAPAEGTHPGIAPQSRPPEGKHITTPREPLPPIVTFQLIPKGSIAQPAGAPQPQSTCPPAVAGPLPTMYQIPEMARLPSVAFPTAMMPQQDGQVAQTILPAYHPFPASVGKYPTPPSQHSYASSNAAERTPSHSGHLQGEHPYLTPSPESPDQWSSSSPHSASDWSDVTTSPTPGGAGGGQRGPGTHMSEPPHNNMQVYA
Pro-neuregulin-1, membrane-bound isoform (Homo sapiens), sequence (Q02297 whole entry, looked up, the tested form may be a part, canonical isoform): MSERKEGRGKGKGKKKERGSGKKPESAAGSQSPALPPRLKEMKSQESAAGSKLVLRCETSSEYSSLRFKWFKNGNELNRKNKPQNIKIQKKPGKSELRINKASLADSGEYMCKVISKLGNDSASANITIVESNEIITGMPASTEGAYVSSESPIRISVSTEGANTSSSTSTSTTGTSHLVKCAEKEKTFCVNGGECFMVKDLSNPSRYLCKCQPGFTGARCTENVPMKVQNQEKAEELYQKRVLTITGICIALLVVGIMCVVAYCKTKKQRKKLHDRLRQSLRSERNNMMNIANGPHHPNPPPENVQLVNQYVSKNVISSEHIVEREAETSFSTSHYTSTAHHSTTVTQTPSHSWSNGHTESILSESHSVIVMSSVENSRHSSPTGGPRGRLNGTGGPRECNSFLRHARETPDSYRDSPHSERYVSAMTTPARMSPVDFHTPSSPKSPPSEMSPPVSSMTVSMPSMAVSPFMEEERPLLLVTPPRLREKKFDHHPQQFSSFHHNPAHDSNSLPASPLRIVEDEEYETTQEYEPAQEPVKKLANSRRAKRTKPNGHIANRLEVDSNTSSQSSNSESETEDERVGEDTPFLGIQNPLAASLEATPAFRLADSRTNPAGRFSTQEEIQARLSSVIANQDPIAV
Torsin-1A-interacting protein 2 (Homo sapiens), sequence (Q8NFQ8 whole entry, looked up): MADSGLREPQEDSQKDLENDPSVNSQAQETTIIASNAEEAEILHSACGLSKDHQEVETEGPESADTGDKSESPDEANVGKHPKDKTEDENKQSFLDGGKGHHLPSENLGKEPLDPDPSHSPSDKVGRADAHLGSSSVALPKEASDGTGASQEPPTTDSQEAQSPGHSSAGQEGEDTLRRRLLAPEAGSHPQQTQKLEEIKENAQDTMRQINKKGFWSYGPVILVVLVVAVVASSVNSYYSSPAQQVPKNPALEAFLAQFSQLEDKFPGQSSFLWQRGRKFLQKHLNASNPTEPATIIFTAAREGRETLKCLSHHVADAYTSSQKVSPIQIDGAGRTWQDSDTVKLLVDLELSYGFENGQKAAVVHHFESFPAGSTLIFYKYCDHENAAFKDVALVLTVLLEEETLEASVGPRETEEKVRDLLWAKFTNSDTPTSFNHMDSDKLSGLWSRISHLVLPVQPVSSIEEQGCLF

On to `COCCOC(=O)N1C(=O)[C@@]2(c3cc(C#CCC(C(=O)OC)C(=O)OC)ccc31)[C@H](C(=O)NC[C@H](O)c1ccccc1)[C@H]1C(=O)O[C@H](c3ccccc3)[C@H](c3ccccc3)N1[C@@H]2c1ccc(O)cc1`, for which the composite z-score in test [1] is -0.0562; in [2] it was 0.498; in test [3], -0.0647; in test [4], 0.954; in test [5], 0.269; in test [6], 1.01. Also, the composite z-score in test [7] is 1.28; in [9], 1.04; in [10], 0.213; in [11], 1.36; in test [15] it was 2.78; in test [17] it was -0.0845. In addition, the composite z-score in [18] is -1.08; in test [19], 0.687; in test [20] it was -0.0828. Further, the z-score was -0.81 (inactive) in test [8]; 1.05 (inactive) in [12]; 1.37 (inactive) in test [13]; 0.174 (inactive) in test [14]; -0.377 (inactive) in test [16].
Take `CO[C@H]1O[C@H](CO)[C@@H](OC(=O)CCc2ccccc2)[C@H](OC(=O)c2cc3ccccc3[nH]2)[C@H]1OC(=O)c1cc2ccccc2[nH]1`: the composite z-score in test [1] is -0.262; in test [2] it was 0.489; in test [3] it was -0.0321; in test [4], 0.72; in test [5], 1.15; in test [6] it was 1.21. The composite z-score was 1.02 in test [7]; 0.29 in [9]; 0.0596 in test [10]; 1.38 in [11]; 2.74 in [15]; -0.0468 in test [17]. Further, the composite z-score in [18] is 0.565; in test [19] it was 1.07; in test [20] it was -0.0662. The z-score in [8] is -0.3 (inactive); in test [12] it was -0.583 (inactive); in [13], -0.0932 (inactive); in [14], 20 (active); in test [16], 1.5 (inactive).
`CC1CC/C=C\[C@H]2OC34C=CCN(CCN5CCOCC5)C(=O)[C@H]3N(C(C)CO)C(=O)[C@@H]4C2C(=O)O1` (stereo not given in full): the composite z-score in test [1] was -0.246; in test [2] it was -1.61; in test [3] it was -0.125; in test [4], -0.467; in test [5], -0.939; in [6] it was -1.14. Further, the composite z-score in [7] was 0.737; in test [9], -0.311; in test [10] it was -0.0672; in [11] it was 0.564; in test [15], 3.36; in test [17], -0.161. The composite z-score in test [18] is 0.223; in test [19], 0.21; in test [20], -0.156. Moreover, the z-score was -0.203 (inactive) in test [8]; 0.194 (inactive) in test [12]; -0.365 (inactive) in test [13]; 0.0614 (inactive) in test [14]; -0.476 (inactive) in [16].
As for `CCOC(=O)C[C@H]1[C@H](OC(=O)c2ccccc2-c2ccccc2)[C@@H](NC(=O)c2ccccc2)c2cc(OCCCO)ccc2N1C(=O)c1ccccc1`, the composite z-score is -0.304 in test [1]; 0.0919 in [2]; -0.0885 in [3]; 0.585 in test [4]; 0.494 in test [5]; 0.127 in test [6]. For the same molecule, the composite z-score in test [7] is 0.0357; in [9], 0.0801; in test [10], 0.0274; in [11] it was 0.0302; in [15], 1.22; in test [17], -0.214. Moreover, the composite z-score in [18] was 0.169; in test [19], 0.243; in test [20], -0.0726. In addition, the z-score was 0.0899 (inactive) in test [8]; -0.0764 (inactive) in [12]; 0.587 (inactive) in test [13]; 1.58 (inactive) in test [14]; -1.11 (inactive) in [16].
Regarding `COC(=O)[C@@]1(Cc2ccc(OC)cc2)[C@H]2c3cc(C(=O)N4CCCC4)n(Cc4ccc(OC(F)(F)F)cc4)c3C[C@H]2CN1C(=O)c1ccccc1`, the composite z-score in test [1] is 0.572; in [2], -1.05; in test [3], 0.225; in test [4] it was 0.703; in test [5] it was 1.74; in test [6], 1.39. For the same molecule, the composite z-score was 0.283 in [7]; 1.28 in [9]; 0.113 in test [10]; -1.02 in [11]; 0.0202 in test [15]; 0.412 in [17]. The composite z-score was -0.442 in test [18], 0.75 in [19] and 0.343 in [20]. Further, the z-score in test [8] was 0.612 (inactive); in [12], 0.59 (inactive); in test [13] it was 1.74 (inactive); in [14] it was 3.21 (inactive); in [16] it was -0.376 (inactive).
